# In PubChem BioAssay (NCATS):
# Several values for one entry are separate records, joined by “and”; a condition that tells them apart may be missing. Equal entries are not always repeated. Inconclusive results are not listed. Entries that show only a call come without a potency. A structure can be active in one record and inactive in another. Activity calls are given as the source filed them. Unless noted, calls follow the shape of the dose curve; as a rule, active = well fitted curve in the direction sought with a large enough effect; inconclusive = small, poorly fitted or top-dose-only effect, or another doubt; inactive = no such curve, though single readings can be large; an effect the other way counts as inactive or inconclusive.
# Tested on: not listed separately
# Assay: qHTS Assay for Identification of Small Molecule Antagonists for NFkB Signaling Pathway (AID 895; active = well fitted inhibition curve with a large enough effect in the signal ratio, with a control signal flat, not every such curve was filed as active; the % refers to the signal ratio; also: potency is read from the fitted curve at half-maximal effect)
# Conditions: NFkB beta-lactamase reporter cells, FRET ratio 460/530, stimulated with 10 pM TNF alpha; series mostly up to 38.3 µM
# Method in brief: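 ME-180 NFkB-bla cells (beta-lactamase under NFkB response element), plated overnight, treated with compound then 10 pM TNF alpha (about EC50) for 5 hrs at 37 C. LiveBLAzer FRET read at 460/530 nm emission, 405 nm excitation.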
row,SMILES,Potency
1,N[C@]1(C(=O)O)CCc2cc(C(=O)O)ccc21,inactive
2,C[C@@](N)(C(=O)O)c1ccc(C(=O)O)cc1,inactive
3,C[C@@H]1C[C@@H]2[C@H]3CCC4=CC(=O)C=C[C@]4(C)[C@]3(F)[C@@H](O)C[C@@]2(C)[C@@]1(O)C(=O)CO,0.01 µM (active)
4,N[C@H](CCC(=O)N[C@H](CSN=O)C(=O)NCC(=O)O)C(=O)O,inactive
5,CC(C)(C)NC[C@H](O)COc1cccc2[nH]c(=O)[nH]c12,inactive
6,S=C(S)O[C@@H]1C[C@@H]2C[C@H]1[C@@H]1CCC[C@H]21,inactive

# Target: Cytochrome P450 2C19 (Homo sapiens) (UniProt P33261)
# Sequence (P33261 whole entry, looked up): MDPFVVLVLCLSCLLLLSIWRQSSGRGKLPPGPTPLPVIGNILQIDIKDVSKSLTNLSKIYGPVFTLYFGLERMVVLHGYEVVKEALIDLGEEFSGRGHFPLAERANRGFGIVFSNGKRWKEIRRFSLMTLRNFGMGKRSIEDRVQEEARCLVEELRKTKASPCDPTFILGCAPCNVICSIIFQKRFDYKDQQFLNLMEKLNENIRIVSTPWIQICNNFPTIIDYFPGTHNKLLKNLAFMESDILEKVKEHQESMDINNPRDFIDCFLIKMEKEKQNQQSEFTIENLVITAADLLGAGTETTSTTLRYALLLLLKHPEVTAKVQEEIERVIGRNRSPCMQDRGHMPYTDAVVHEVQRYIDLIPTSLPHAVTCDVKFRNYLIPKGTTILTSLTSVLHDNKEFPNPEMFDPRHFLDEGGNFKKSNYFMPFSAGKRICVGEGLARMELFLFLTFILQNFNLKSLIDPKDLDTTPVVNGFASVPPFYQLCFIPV
# Assay: qHTS Assay for Inhibitors and Substrates of Cytochrome P450 2C19 (AID 899); also: nearly all actives have a fitted effect of over 60% in size; also: potency is read from the fitted curve at half-maximal effect
# Conditions: recombinant CYP2C19, luciferin-H EGE luminescence; series mostly up to 57.1 µM
# Method in brief: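 Signal comes from luciferase acting on luciferin released by CYP2C19-mediated hydroxylation of Luciferin-H EGE, 10uM (KM). Assay mix: 5nM enzyme, 50mM KPO4; 60 min at 37C with NADPH regeneration. Data normalized against 57uM ketoconazole.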
row,SMILES,Potency
1,CC[N+](C)(CC)CCC[n+]1c(-c2ccccc2)c2cc(N)ccc2c2ccc(N)cc21,1.58 µM (active)
2,NC[C@](O)(CS(=O)(=O)O)c1ccc(Cl)cc1,inactive
3,CO[C@@]12C[C@@H](COC(=O)c3cncc(Br)c3)CN(C)[C@H]1Cc1cn(C)c3cccc2c13,6.31 µM (active)
4,CC1=C(\C=C/C(C)=C/C=C\C(C)=C\C(=O)O)C(C)(C)CCC1,inactive and 5.01 µM (active) and 12.6 µM (active)
5,O=C(O)[C@H]1CCCNC1,inactive
6,O=C(O)[C@H]1CN(CCCP(=O)(O)O)CCN1,inactive
7,CC(C)[C@@H]1[C@H]2CC[C@H](C2)[C@H]1N,inactive
8,CCC(=O)N[C@@H]1Cc2ccccc2[C@@H](c2ccccc2)C1,7.94 µM (active)

# Tested on: not listed separately
# Assay: Confirmation and Secondary Assay for Modulators of Hemoglobin Beta Chain Splicing at IVS2 654 locus (AID 910);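 also: HeLa cells stably carrying EGFP split by mutant beta-globin IVS2-654 intron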
# Conditions: HeLa EGFP-654 splicing reporter, GFP fluorescence, 48 h; series mostly up to 46.1 µM
# Method in brief: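 HeLa cells stably expressing EGFP interrupted by β-globin IVS2-654 intron, seeded overnight in Opti-MEM/2% FCS, then treated 2 days at 37 °C. Restored splicing read as total peak GFP intensity per well by laser scanning cytometry (488 nm excitation, 500–520 nm emission); 500 nM antisense PNA as control.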
row,SMILES,outcome
1,CC1=C(\C=C/C(C)=C/C=C\C(C)=C\C(=O)O)C(C)(C)CCC1,inactive
2,O=C(O)[C@H]1CCCNC1,inactive
3,CCN(Cc1ccncc1)C(=O)[C@@H](CO)c1ccccc1,inactive

# Tested on: not listed separately
# Assay: qHTS Assay for Identification of Small Molecule Agonists for Thrombopoietin (TPO) Signaling Pathway (AID 917)
# Conditions: TPO signaling pathway reporter cells, agonist qHTS, stimulated with TPO at its EC50; series mostly up to 38.5 µM
# Method in brief: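 Murine Ba/F3 cells stably expressing human TPO receptor and a Glycoprotein IIb promoter–luciferase reporter were IL-3-starved overnight, then treated with compounds plus TPO (26 pM final, its EC50) for 24 hrs at 37 C; luminescence was read.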
row,SMILES,Potency
1,CC(N)=NCCC[C@H](N)C(=O)O,inactive
2,NC[C@](O)(CS(=O)(=O)O)c1ccc(Cl)cc1,inactive
3,O=C(O)[C@H]1CCCNC1,inactive
4,CNCC[C@H](Oc1ccccc1OC)c1ccccc1,inactive

# Tested on: not listed separately
# Assay: Confirmation and Secondary Assay for Modulators of Hemoglobin Beta Chain Splicing at IVS2 705 locus (AID 930);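 also: HeLa cells stably expressing the EGFP-705 splicing reporter; GFP fluorescence per well restored by corrected splicing of the IVS2-705 intron in EGFP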
# Conditions: HeLa EGFP-705 splicing reporter, GFP fluorescence, 48 h; series mostly up to 46.1 µM
# Method in brief: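 Assay measures total GFP intensity per well in HeLa EGFP-705 cells after 2 days with compound; mis-splicing normally truncates EGFP, so fluorescence indicates corrected splicing.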
row,SMILES,outcome
1,CC1=C(\C=C/C(C)=C/C=C\C(C)=C\C(=O)O)C(C)(C)CCC1,inactive
2,O=C(O)[C@H]1CCCNC1,inactive
3,CCN(Cc1ccncc1)C(=O)[C@@H](CO)c1ccccc1,inactive

# Target: Muscarinic acetylcholine receptor M1 (Rattus norvegicus) (UniProt P08482)
# Sequence (P08482 whole entry, looked up): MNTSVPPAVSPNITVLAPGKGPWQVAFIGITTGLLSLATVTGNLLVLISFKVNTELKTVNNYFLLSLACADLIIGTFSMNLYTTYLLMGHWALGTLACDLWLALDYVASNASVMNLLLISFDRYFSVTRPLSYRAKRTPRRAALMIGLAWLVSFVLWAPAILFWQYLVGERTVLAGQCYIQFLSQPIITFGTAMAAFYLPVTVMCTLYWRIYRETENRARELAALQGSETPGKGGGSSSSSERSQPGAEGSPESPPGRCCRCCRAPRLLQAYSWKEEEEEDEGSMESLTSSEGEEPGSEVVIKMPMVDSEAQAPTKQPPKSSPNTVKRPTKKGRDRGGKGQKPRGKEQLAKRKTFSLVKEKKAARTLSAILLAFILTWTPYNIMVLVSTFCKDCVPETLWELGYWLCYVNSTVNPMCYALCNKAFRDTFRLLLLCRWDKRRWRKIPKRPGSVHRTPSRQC
# Assay: qHTS Assay for Antagonists of Acetylcholine Muscarinic M1 Receptor: Kinetic Measurement of Intracellular Calcium Response (AID 943); also: nearly all actives have a fitted effect of over 75% in size; also: potency is read from the fitted curve at half-maximal effect
# Conditions: M1-expressing cells, kinetic intracellular calcium fluorescence; series mostly up to 35.3 µM
# Method in brief: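 Intracellular calcium flux, recorded with Fluo-4 in a kinetic plate reader, served as signal; the response to carbachol at EC80 (100 nM final) was taken as maximal over minimal fluorescence after a 10 min compound pre-incubation in rat M1-CHO cells.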
row,SMILES,Potency
1,CC(N)=NCCC[C@H](N)C(=O)O,inactive
2,NC[C@](O)(CS(=O)(=O)O)c1ccc(Cl)cc1,inactive
3,COc1ccccc1NC(=O)Nc1nc(-c2cccnc2)nc2ccccc12,inactive
4,N[C@]1(C(=O)O)CCc2cc(C(=O)O)ccc21,inactive
5,O=C(O)[C@H]1CCCNC1,inactive
6,O=C(O)[C@H]1CN(CCCP(=O)(O)O)CCN1,inactive
7,C[C@@](N)(C(=O)O)c1ccc(C(=O)O)cc1,inactive
8,CNCC[C@H](Oc1ccccc1OC)c1ccccc1,14.1 µM (active)
9,C[C@H](N=C(NC#N)Nc1ccncc1)C(C)(C)C,inactive
10,CC(N)=NCCCC[C@H](N)C(=O)O,inactive
11,N[C@H](CCC(=O)N[C@H](CSN=O)C(=O)NCC(=O)O)C(=O)O,inactive

# Target: Pyruvate kinase (Leishmania mexicana) (UniProt Q27686)
# Sequence (Q27686 2-499 E452W): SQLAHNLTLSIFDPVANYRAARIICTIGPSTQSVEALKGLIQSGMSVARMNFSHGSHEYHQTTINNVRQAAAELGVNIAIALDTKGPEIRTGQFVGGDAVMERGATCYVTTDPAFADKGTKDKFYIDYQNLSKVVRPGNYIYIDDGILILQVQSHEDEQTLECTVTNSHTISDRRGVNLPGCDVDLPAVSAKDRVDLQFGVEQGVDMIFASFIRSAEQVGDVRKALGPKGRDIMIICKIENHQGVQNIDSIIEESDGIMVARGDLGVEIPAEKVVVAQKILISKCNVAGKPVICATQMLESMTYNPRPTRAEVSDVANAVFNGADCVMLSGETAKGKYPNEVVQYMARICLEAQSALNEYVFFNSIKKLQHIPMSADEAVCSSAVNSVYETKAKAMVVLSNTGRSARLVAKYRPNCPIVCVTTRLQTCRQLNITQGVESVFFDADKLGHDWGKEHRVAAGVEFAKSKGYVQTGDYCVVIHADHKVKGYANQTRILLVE
# Assay: qHTS Validation Assay for Inhibitors of Leishmania Mexicana Pyruvate Kinase (AID 945)
# Conditions: purified L. mexicana pyruvate kinase, enzyme activity, E451W mutant enzyme; series mostly up to 57.5 µM
# Method in brief: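 Pyruvate kinase activity of E451W LmPYK (0.2 nM) was followed as ATP output after 1 h at room temperature with 0.5 mM PEP and 0.1 mM ADP, detected by PKLight luminescence.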
row,SMILES,Potency
1,CC(N)=NCCC[C@H](N)C(=O)O,inactive
2,N[C@@H]1CCN(O)C1=O,inactive
3,NC[C@](O)(CS(=O)(=O)O)c1ccc(Cl)cc1,inactive
4,COc1ccccc1NC(=O)Nc1nc(-c2cccnc2)nc2ccccc12,inactive
5,N[C@]1(C(=O)O)CCc2cc(C(=O)O)ccc21,inactive
6,O=C(O)[C@H]1CCCNC1,inactive
7,N[C@H](C(=O)O)[C@@H]1C[C@@H]1C(=O)O,inactive
8,N[C@H](CCC(=O)N[C@H](CSN=O)C(=O)NCC(=O)O)C(=O)O,inactive

# Target: Pyruvate kinase PKM (Homo sapiens) (UniProt P14618)
# Sequence (P14618 whole entry, looked up): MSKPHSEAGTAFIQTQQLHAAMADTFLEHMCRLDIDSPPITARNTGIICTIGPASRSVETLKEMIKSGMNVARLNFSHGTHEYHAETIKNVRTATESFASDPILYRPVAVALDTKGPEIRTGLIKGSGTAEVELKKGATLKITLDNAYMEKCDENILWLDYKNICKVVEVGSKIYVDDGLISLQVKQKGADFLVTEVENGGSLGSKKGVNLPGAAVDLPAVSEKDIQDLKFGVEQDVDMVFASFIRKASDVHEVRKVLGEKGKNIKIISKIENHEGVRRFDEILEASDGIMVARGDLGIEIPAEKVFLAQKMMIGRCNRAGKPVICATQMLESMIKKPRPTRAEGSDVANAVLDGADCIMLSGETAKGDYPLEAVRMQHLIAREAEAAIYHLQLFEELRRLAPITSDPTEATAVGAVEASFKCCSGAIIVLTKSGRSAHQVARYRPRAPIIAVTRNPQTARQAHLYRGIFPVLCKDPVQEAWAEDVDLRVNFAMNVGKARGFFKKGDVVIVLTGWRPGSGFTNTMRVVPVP
# Assay: qHTS Assay for Activators of Human Muscle Pyruvate Kinase (AID 954; active = well fitted curve in the direction sought with a large enough effect, not every such curve was filed as active)
# Conditions: purified human muscle pyruvate kinase, luciferase-coupled luminescence, 1 h; series mostly up to 57.5 µM
# Method in brief: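 Purified human PKM2 (0.1 nM) with 0.5 mM PEP (Km) and 0.1 mM ADP in 50 mM imidazole pH 7.2, KCl, MgCl2, 1 h at room temperature; ATP formed read by coupled luciferase luminescence. Normalized to no-enzyme/110 uM thiadiazolimine inhibition; 0.3 nM enzyme column for activation.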
row,SMILES,outcome
1,N[C@@H]1CCN(O)C1=O,inactive
2,NC[C@](O)(CS(=O)(=O)O)c1ccc(Cl)cc1,inactive
3,COc1ccccc1NC(=O)Nc1nc(-c2cccnc2)nc2ccccc12,inactive
4,CC1=C(\C=C/C(C)=C/C=C\C(C)=C\C(=O)O)C(C)(C)CCC1,inactive
5,N[C@]1(C(=O)O)CCc2cc(C(=O)O)ccc21,inactive
6,O=C(O)[C@H]1CN(CCCP(=O)(O)O)CCN1,inactive
7,C[C@@](N)(C(=O)O)c1ccc(C(=O)O)cc1,inactive
8,N[C@H](C(=O)O)[C@@H]1C[C@@H]1C(=O)O,inactive
9,CNCC[C@H](Oc1ccccc1OC)c1ccccc1,inactive
10,CC(N)=NCCCC[C@H](N)C(=O)O,inactive
11,C[C@@H]1C[C@@H]2[C@H]3CCC4=CC(=O)C=C[C@]4(C)[C@]3(F)[C@@H](O)C[C@@]2(C)[C@@]1(O)C(=O)CO,inactive
12,N[C@H](CCC(=O)N[C@H](CSN=O)C(=O)NCC(=O)O)C(=O)O,inactive

# Target: Alpha-galactosidase A (Homo sapiens) (UniProt P06280)
# Sequence (P06280 whole entry, looked up): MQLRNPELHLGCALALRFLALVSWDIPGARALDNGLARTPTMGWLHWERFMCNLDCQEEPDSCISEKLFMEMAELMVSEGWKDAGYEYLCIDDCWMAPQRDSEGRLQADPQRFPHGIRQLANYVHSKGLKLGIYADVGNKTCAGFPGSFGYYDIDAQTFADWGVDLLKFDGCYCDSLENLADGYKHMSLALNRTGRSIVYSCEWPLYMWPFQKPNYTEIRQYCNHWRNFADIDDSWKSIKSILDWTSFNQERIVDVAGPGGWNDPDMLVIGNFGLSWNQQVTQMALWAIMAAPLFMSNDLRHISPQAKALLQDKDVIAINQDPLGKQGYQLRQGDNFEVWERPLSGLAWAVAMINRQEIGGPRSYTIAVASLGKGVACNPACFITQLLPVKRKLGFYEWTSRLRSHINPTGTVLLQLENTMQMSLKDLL
# Assay: Counterscreen for Glucocerebrosidase Inhibitors: qHTS Assay for Human alpha-Galactosidase at pH 4.5 (AID 992)
# Conditions: purified enzyme, fluorogenic substrate; series mostly up to 76.9 µM
# Method in brief: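 Human enzyme (2 nM) with 80 uM 4-methylumbelliferyl alpha-D-galactopyranoside in 50 mM citric acid, 0.005% Tween-20, pH 4.5, 20 min at room temperature. Compounds 0.7 nM–77 uM; fluorescence Ex 365/Em 440 after pH 10 stop; AC50 from Hill fits.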
row,SMILES,outcome
1,CC(N)=NCCC[C@H](N)C(=O)O,inactive
2,N[C@@H]1CCN(O)C1=O,inactive
3,CC1=C(\C=C/C(C)=C/C=C\C(C)=C\C(=O)O)C(C)(C)CCC1,inactive
4,O=C(O)[C@H]1CN(CCCP(=O)(O)O)CCN1,inactive
5,CCN(Cc1ccncc1)C(=O)[C@@H](CO)c1ccccc1,inactive
6,C[C@@](N)(C(=O)O)c1ccc(C(=O)O)cc1,inactive
7,CNCC[C@H](Oc1ccccc1OC)c1ccccc1,inactive
8,C[C@H](N=C(NC#N)Nc1ccncc1)C(C)(C)C,inactive
9,C[C@@H]1C[C@@H]2[C@H]3CCC4=CC(=O)C=C[C@]4(C)[C@]3(F)[C@@H](O)C[C@@]2(C)[C@@]1(O)C(=O)CO,inactive
10,S=C(S)O[C@@H]1C[C@@H]2C[C@H]1[C@@H]1CCC[C@H]21,inactive
